{
  "source": "paper PMC4336329",
  "about": "(PLoS ONE, 2015)",
  "note": "Screen size: about 310,000 compounds; about 14,000 (4.5%) showed an effect of 50% or more. Effects have a minus sign here. For the sample, strong results were picked, then their nearest neighbours and some compounds at random.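 Further: peak tail current of the secondary pulse compared with the same well before compound.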",
  "data": [
    {"target": "human ether-à-go-go-related gene (hERG) potassium channel (human, UniProt Q12809)", "sequence (Q12809 whole entry, looked up)": "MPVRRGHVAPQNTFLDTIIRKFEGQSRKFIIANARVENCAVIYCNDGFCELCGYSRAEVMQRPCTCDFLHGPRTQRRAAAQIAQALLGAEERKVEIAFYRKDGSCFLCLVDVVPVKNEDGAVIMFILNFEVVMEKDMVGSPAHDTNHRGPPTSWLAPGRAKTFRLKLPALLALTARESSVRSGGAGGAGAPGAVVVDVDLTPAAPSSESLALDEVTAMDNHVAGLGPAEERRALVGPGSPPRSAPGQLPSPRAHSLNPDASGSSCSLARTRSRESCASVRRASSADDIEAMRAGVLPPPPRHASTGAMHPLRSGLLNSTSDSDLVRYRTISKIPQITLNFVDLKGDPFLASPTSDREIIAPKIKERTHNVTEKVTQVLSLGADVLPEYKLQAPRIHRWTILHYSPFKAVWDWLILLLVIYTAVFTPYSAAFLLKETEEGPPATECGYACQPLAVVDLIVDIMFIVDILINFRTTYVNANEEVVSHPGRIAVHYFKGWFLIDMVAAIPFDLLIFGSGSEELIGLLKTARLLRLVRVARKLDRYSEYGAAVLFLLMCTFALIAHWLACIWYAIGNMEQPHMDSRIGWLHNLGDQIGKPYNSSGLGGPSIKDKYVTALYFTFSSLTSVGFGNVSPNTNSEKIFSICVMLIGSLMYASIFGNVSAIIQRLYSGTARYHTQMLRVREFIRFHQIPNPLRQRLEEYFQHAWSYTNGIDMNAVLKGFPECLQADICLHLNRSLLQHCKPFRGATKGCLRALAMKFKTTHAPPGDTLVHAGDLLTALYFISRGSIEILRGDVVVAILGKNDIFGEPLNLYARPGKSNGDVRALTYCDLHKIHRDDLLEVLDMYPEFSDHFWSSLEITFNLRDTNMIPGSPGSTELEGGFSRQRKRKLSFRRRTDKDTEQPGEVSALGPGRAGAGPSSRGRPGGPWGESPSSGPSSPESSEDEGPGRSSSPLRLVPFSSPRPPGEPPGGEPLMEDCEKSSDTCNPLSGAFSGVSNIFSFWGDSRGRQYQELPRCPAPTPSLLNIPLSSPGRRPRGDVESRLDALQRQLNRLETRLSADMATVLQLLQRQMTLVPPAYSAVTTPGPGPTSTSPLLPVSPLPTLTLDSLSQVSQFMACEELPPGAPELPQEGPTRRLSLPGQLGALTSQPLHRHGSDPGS", "experiment": "primary screen, population patch clamp on CHO cells stably expressing hERG; higher = less effect of the substance", "units": {"hERG current change (%, negative = inhibition) at 10uM": "%"}, "values": [
      {"smiles": "C1CCCCC1.OCCN1CCN(C2Cc3cc(Cl)ccc3Sc3ccc(Cl)cc32)CC1", "note": "(centres unmarked)", "hERG current change (%, negative = inhibition) at 10uM": 9.86},
      {"smiles": "CCCCC(CC)CNC(=O)C1CCCN(S(=O)(=O)c2cnc[nH]2)C1", "note": "(centres unmarked)", "hERG current change (%, negative = inhibition) at 10uM": 3.45},
      {"smiles": "COc1ccc(Cl)cc1C(=O)OCC(=O)NCCNC(=O)COC(=O)c1cc(Cl)ccc1OC", "hERG current change (%, negative = inhibition) at 10uM": -71.6},
      {"smiles": "CS(=O)(=O)c1cccc(C(=O)N(CCc2ccccc2)Cc2cccs2)c1", "hERG current change (%, negative = inhibition) at 10uM": -48.6},
      {"smiles": "COc1ccc(NC(=O)Nc2ccccc2SC)cc1OC", "hERG current change (%, negative = inhibition) at 10uM": 6.08},
      {"smiles": "COC(/C=C/Nc1ccc(C)cc1)=C(C#N)C#N", "hERG current change (%, negative = inhibition) at 10uM": -38},
      {"smiles": "O=C(Nc1ccccc1)c1ccc(Br)o1", "hERG current change (%, negative = inhibition) at 10uM": 3.15},
      {"smiles": "COc1ccc([C@@H]2CC=C(C(=O)O)[C@H](c3ccc(F)cc3)N2S(=O)(=O)c2ccc(Cl)cc2)cc1", "hERG current change (%, negative = inhibition) at 10uM": 27.2},
      {"smiles": "CC1(C)Cc2cccc(OCC(=O)N3CCN(c4ccccc4F)CC3)c2O1", "hERG current change (%, negative = inhibition) at 10uM": -22.4},
      {"smiles": "COc1cc(C(=O)OCC(=O)c2cc(C)n(CC3CCCO3)c2C)cc(OC)c1C", "note": "(centres unmarked)", "hERG current change (%, negative = inhibition) at 10uM": -68},
      {"smiles": "COc1ccccc1OCC(=O)NCCS(=O)(=O)N1CCN(c2ccc(F)cc2)CC1", "hERG current change (%, negative = inhibition) at 10uM": -60.8},
      {"smiles": "C=CCn1c(SCC(=O)Nc2c(C)n(C)n(-c3ccccc3)c2=O)nc2sc(C)c(-c3ccccc3)c2c1=O", "hERG current change (%, negative = inhibition) at 10uM": -54},
      {"smiles": "COc1cccc2cc(C(C)N(CCCN3CCOCC3)C(=S)Nc3cccc(C)c3)oc12", "note": "(centres unmarked)", "hERG current change (%, negative = inhibition) at 10uM": 14.8},
      {"smiles": "CN(C)CCCN(C(=O)c1ccco1)c1nc2cc3c(cc2s1)OCO3.Cl", "hERG current change (%, negative = inhibition) at 10uM": -43.7},
      {"smiles": "CC(=O)c1ccc(N2CCN(C(=O)/C=C/c3ccc(S(=O)(=O)N4CCOCC4)cc3)CC2)cc1", "hERG current change (%, negative = inhibition) at 10uM": -30.3},
      {"smiles": "CC(C)c1ccc2oc(=O)cc(CN3CCN(c4ccc(F)cc4)CC3)c2c1", "hERG current change (%, negative = inhibition) at 10uM": -2.26},
      {"smiles": "Cc1occc1C(=O)N1CCN(c2ccccc2)CC1", "hERG current change (%, negative = inhibition) at 10uM": -8.67},
      {"smiles": "COc1ccc(NC(=S)N(CCCN2CCOCC2)Cc2cn(C)c3ccccc23)cc1", "hERG current change (%, negative = inhibition) at 10uM": -16.8},
      {"smiles": "Cc1c(-c2cccc(Cl)c2)nc2ccccc2c1C(=O)N1CCC2(CC1)OCCO2", "hERG current change (%, negative = inhibition) at 10uM": -47.4},
      {"smiles": "c1ccc2c(NC3C4CC5CC(C4)CC3C5)nc(N3CCOCC3)nc2c1", "note": "(centres unmarked)", "hERG current change (%, negative = inhibition) at 10uM": -35.1},
      {"smiles": "CCN1CCN(C(=S)Nc2ccc([N+](=O)[O-])cc2)CC1", "hERG current change (%, negative = inhibition) at 10uM": -26.6},
      {"smiles": "Cc1c(Cl)cnc(NC(=O)COC(=O)c2ccc3ncsc3c2)c1Cl", "hERG current change (%, negative = inhibition) at 10uM": -2.49},
      {"smiles": "Cc1ccc(N2CC(C(=O)OCC(=O)c3c(N)n(CC(C)C)c(=O)n(C)c3=O)CC2=O)cc1", "note": "(centres unmarked)", "hERG current change (%, negative = inhibition) at 10uM": -3.07},
      {"smiles": "COC(=O)CN(C)C(=O)CC1C(=O)NCCN1CC(C)(C)C", "note": "(centres unmarked)", "hERG current change (%, negative = inhibition) at 10uM": 22.8},
      {"smiles": "COc1ccc(C(C(=O)NC2CCCC2)N(C(=O)CNC(=O)c2ccco2)c2cccnc2)cc1", "note": "(centres unmarked)", "hERG current change (%, negative = inhibition) at 10uM": 14.7},
      {"smiles": "Cc1nc2ncnn2c(N2CCCC(C(=O)Nc3ccc4c(c3)CCC4)C2)c1C", "note": "(centres unmarked)", "hERG current change (%, negative = inhibition) at 10uM": -53},
      {"smiles": "Cc1ccccc1OCC(O)Cn1c(NCCN(C)C)nc2c1c(=O)n(C)c(=O)n2C", "note": "(centres unmarked)", "hERG current change (%, negative = inhibition) at 10uM": -20.3},
      {"smiles": "Cc1ccc(CSCCNC(=O)CN(c2ccccc2)S(C)(=O)=O)cc1", "hERG current change (%, negative = inhibition) at 10uM": 1.75},
      {"smiles": "CC(C)NC(=O)CSc1ncccc1-c1nc2ccccc2[nH]1", "hERG current change (%, negative = inhibition) at 10uM": -17.1},
      {"smiles": "COC(=O)C(Cc1ccccc1)NC(=O)c1cccc(S(=O)(=O)N(C)C)c1", "note": "(centres unmarked)", "hERG current change (%, negative = inhibition) at 10uM": 2.5},
      {"smiles": "O=C(NC(=S)NC1CCSC1=O)c1cccs1", "note": "(centres unmarked)", "hERG current change (%, negative = inhibition) at 10uM": 15.9},
      {"smiles": "Cc1ccc(N2CC(C(=O)Nc3ccc4c(c3)OCO4)CC2=O)cc1", "note": "(centres unmarked)", "hERG current change (%, negative = inhibition) at 10uM": 9.48},
      {"smiles": "Nc1nc(CN2CCN(c3ccc(F)cc3)CC2)nc(N2CCCc3ccccc32)n1", "hERG current change (%, negative = inhibition) at 10uM": -52.9},
      {"smiles": "Nc1ccc2nc(-c3ccccc3)[nH]c2c1", "hERG current change (%, negative = inhibition) at 10uM": 6.5},
      {"smiles": "CCOC(=O)Cc1nnc(NC(=O)COc2ccc(C)cc2)s1", "hERG current change (%, negative = inhibition) at 10uM": 5.07},
      {"smiles": "CCOC(=O)CNC(=O)Nc1ccccc1C(=O)OC", "hERG current change (%, negative = inhibition) at 10uM": 15.1},
      {"smiles": "COC(=O)c1sccc1NC(=O)Nc1cc(OC)ccc1OC", "hERG current change (%, negative = inhibition) at 10uM": -57.4},
      {"smiles": "CCOc1ccc(NC(=O)Cn2nnc(C(=O)NCc3ccco3)c2N)cc1", "hERG current change (%, negative = inhibition) at 10uM": 15.1},
      {"smiles": "COC(=O)c1c(C)[nH]c(C(=O)/C=C/c2ccccc2)c1C", "hERG current change (%, negative = inhibition) at 10uM": 1.52},
      {"smiles": "CCN(CC)CCN(C(=O)c1ccc(N2C(=O)CCC2=O)cc1)c1nc2cc3c(cc2s1)OCCO3.Cl", "hERG current change (%, negative = inhibition) at 10uM": -27.6},
      {"smiles": "Cc1ccc(S(=O)(=O)N2CCN(CC(=O)N/N=C/c3ccc(Br)s3)CC2)cc1", "hERG current change (%, negative = inhibition) at 10uM": -49},
      {"smiles": "CCN(CC)CCCNC(=O)CN1N=C(c2ccc(OC)cc2)CCC1=O", "hERG current change (%, negative = inhibition) at 10uM": 14.5},
      {"smiles": "CN1CCN(c2ccc(NC(=O)c3ccc(-c4cccc([N+](=O)[O-])c4)o3)cc2)CC1", "hERG current change (%, negative = inhibition) at 10uM": 5.35},
      {"smiles": "CCSc1cc(C)nc2ncnn12", "hERG current change (%, negative = inhibition) at 10uM": -0.742},
      {"smiles": "Cn1c(=O)c2c(SCc3cccnc3)nc(C3CC3)nc2n(C)c1=O", "hERG current change (%, negative = inhibition) at 10uM": -9.63},
      {"smiles": "CCN(C(=O)c1ccc(C)c(Br)c1)c1ccccc1", "hERG current change (%, negative = inhibition) at 10uM": -20.5},
      {"smiles": "Cc1cc(NC(=O)CCN2CCCCC2)ccc1Br", "hERG current change (%, negative = inhibition) at 10uM": -72.8},
      {"smiles": "COc1cc(/C=C2/C(=N)N3N=C(CC(=O)N4CCOCC4)SC3=NC2=O)ccc1OC(C)c1ccccc1", "note": "(centres unmarked)", "hERG current change (%, negative = inhibition) at 10uM": 11.7},
      {"smiles": "O=C(CCCCCN1C(=O)c2ccccc2C1=O)Nc1ccc(S(=O)(=O)N2CCCCC2)cc1", "hERG current change (%, negative = inhibition) at 10uM": -46.6},
      {"smiles": "O=C(NN=C1CCCC1)c1cccc(O)c1", "hERG current change (%, negative = inhibition) at 10uM": 8.96},
      {"smiles": "COc1ccccc1C1CCN(Cc2ccccc2)CC1", "hERG current change (%, negative = inhibition) at 10uM": -34.5},
      {"smiles": "CCc1ccccc1NC(=O)CN1CCN(C(=O)CNC(=O)c2ccc(-c3ccccc3)cc2)CC1", "hERG current change (%, negative = inhibition) at 10uM": -57},
      {"smiles": "CCn1cnc2cc(NCc3ccc(Cl)cc3)ccc21", "hERG current change (%, negative = inhibition) at 10uM": -68}
    ]}
  ]
}
